Consider 39 targets from the supplement of paper PMC10849652.

Targets with a hit are over-represented here; the source holds about 8,800 in all. About 0.5% of all pairs of compound and target were hits. Values without a mark were called inactive.

UniProt P49916, sequence (P49916 whole entry, looked up): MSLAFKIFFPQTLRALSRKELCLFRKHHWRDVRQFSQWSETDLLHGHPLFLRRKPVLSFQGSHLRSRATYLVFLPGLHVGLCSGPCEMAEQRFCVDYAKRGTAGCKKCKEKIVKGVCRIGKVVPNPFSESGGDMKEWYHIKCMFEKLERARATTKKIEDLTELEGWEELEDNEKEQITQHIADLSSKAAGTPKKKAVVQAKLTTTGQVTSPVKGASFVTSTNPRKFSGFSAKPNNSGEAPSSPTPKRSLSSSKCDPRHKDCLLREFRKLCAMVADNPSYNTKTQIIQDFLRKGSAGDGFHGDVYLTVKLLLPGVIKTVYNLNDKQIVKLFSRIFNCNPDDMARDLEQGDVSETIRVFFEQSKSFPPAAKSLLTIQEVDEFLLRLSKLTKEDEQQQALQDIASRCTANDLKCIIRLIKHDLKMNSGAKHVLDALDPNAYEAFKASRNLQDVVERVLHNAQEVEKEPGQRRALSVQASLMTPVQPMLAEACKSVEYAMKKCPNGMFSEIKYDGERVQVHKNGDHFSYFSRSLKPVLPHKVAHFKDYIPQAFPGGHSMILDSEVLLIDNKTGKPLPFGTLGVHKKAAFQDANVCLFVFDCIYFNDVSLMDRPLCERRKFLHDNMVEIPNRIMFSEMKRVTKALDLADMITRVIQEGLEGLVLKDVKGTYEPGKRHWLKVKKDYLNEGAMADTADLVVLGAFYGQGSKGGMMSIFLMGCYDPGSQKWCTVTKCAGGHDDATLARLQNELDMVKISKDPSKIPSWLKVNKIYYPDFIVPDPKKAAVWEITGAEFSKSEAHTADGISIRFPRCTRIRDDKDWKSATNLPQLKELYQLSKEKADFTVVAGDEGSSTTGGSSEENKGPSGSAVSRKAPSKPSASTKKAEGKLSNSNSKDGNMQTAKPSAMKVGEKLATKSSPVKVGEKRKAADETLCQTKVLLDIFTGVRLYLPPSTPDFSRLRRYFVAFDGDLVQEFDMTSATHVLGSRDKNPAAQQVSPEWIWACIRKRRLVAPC
UniProt P48449, sequence (P48449 whole entry, looked up): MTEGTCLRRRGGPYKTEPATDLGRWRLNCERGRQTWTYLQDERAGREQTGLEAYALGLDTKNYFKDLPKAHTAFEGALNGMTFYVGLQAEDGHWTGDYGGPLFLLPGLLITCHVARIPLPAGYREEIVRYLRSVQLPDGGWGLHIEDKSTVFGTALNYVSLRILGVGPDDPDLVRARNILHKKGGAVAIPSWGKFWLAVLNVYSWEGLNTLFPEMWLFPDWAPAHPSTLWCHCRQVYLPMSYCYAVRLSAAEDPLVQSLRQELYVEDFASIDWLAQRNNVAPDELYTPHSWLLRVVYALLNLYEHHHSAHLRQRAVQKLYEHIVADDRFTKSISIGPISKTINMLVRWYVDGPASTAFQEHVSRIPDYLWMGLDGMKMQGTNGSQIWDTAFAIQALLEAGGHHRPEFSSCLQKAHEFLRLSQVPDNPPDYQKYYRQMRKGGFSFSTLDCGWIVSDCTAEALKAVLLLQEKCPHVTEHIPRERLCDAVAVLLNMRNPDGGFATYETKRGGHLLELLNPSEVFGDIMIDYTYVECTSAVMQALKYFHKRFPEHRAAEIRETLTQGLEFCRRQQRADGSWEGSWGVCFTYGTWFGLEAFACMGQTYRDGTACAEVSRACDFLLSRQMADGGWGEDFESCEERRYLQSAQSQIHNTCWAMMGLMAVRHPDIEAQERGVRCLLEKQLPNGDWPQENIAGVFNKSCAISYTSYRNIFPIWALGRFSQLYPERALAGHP
UniProt Q09328, sequence (Q09328 whole entry, looked up): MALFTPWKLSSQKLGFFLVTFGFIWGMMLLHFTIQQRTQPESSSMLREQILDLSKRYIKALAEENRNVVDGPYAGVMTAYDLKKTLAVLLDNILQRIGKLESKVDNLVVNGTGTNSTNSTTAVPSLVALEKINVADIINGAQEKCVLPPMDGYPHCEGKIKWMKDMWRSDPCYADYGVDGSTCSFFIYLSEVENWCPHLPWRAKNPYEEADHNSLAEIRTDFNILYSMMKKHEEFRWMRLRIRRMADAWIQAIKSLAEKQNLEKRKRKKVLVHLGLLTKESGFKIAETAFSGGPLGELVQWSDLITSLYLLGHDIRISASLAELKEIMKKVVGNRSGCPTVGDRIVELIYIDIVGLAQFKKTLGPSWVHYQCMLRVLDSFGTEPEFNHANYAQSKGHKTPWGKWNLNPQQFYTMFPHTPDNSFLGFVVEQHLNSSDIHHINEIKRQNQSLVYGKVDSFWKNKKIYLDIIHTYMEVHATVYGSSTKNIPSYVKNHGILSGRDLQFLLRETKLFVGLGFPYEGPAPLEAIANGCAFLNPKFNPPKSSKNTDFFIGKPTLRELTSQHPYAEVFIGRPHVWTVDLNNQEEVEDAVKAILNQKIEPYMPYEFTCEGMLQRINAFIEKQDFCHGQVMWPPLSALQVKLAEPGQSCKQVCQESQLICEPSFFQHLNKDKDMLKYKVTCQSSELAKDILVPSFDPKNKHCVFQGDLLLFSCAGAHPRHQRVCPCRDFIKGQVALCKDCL
UniProt Q9UBU8, sequence (Q9UBU8 whole entry, looked up): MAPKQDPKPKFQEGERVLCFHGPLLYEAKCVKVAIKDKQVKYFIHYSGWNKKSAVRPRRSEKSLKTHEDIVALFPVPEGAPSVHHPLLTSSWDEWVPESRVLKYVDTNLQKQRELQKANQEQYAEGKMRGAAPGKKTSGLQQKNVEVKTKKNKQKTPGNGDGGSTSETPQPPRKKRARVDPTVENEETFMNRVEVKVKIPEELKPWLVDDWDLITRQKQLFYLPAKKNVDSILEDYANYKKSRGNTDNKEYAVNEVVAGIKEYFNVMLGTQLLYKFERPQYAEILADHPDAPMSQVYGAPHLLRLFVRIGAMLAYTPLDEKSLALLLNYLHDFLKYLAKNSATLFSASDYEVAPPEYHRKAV
UniProt Q00013, sequence (Q00013 whole entry, looked up): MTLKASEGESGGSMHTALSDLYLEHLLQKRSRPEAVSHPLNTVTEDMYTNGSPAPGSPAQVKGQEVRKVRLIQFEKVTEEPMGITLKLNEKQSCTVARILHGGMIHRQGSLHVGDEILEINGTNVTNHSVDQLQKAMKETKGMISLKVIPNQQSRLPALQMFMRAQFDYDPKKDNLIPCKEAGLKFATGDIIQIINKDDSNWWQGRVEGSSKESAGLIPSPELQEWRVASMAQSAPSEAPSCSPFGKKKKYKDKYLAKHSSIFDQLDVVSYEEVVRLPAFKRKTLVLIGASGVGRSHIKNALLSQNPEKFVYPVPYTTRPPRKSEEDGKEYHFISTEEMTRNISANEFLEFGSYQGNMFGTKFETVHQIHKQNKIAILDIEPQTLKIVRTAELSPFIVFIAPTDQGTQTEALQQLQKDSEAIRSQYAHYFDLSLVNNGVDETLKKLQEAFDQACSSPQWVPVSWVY
UniProt Q9UBB5, sequence (Q9UBB5 whole entry, looked up): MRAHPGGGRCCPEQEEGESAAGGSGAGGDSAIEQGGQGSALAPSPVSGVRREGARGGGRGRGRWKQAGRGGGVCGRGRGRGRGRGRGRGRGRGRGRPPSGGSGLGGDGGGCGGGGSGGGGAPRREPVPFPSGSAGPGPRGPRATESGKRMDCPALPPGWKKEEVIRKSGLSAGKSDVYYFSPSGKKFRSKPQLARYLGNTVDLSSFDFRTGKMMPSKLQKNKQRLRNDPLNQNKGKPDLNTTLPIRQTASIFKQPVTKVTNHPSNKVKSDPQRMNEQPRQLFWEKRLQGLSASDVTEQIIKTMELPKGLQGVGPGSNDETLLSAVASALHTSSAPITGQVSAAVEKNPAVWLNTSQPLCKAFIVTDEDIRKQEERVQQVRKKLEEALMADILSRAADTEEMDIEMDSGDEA
UniProt Q9NZL9, sequence (Q9NZL9 whole entry, looked up): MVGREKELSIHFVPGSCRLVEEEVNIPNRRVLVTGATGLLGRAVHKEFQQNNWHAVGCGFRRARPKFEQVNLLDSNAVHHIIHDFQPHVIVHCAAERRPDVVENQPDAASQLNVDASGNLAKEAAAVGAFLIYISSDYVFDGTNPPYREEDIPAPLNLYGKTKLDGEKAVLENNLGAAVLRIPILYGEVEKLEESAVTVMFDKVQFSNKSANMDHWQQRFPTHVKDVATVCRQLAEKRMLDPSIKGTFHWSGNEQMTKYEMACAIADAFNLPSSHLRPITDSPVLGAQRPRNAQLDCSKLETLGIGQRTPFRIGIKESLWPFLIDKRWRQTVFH
UniProt Q9BTE3, sequence (Q9BTE3 whole entry, looked up): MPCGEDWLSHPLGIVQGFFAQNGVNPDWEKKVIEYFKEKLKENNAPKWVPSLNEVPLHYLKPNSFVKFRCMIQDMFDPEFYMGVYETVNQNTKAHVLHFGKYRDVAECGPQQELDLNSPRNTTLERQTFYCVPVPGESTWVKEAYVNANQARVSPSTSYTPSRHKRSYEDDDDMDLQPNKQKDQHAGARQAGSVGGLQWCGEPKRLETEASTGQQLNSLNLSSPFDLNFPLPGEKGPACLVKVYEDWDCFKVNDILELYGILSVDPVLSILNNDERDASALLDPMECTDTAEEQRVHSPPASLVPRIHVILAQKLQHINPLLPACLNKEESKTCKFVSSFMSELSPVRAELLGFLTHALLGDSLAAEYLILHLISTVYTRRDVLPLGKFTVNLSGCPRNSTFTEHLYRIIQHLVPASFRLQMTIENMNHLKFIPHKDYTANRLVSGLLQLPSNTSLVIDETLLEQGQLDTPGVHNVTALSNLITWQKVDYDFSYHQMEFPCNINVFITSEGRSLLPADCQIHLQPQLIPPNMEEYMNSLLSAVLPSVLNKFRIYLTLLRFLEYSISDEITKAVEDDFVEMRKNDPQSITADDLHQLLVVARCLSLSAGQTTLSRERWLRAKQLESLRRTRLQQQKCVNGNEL
UniProt P10620, sequence (P10620 whole entry, looked up): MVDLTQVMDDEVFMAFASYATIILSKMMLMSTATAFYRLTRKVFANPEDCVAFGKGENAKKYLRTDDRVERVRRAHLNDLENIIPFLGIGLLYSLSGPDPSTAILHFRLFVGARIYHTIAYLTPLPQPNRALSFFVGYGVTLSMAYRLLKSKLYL
UniProt O95777, sequence (O95777 whole entry, looked up): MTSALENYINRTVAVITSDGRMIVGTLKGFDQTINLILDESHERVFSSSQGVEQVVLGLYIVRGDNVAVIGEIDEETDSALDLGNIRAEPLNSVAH

Compound in one assay: Cc1ccc(-n2nc(C(C)(C)C)cc2NC(=O)Nc2ccc(OCCN3CCOCC3)c3ccccc23)cc1 [doramapimod]
Description: log2 fold change, soluble protein after heating vs DMSO (PISA); higher = thermal stabilisation; K562 lysate, 10 uM; active = over 0.2 and 3.5 SD of the protein, either way, in both replicates (recomputed). A digest of the protocol:
(§1)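 A 30 min treatment with 10 μM compound was applied to crude K562 extract at 1 mg/mL protein in PBS pH 7.4 with 1 mM MgCl2. Heating for 3 min spanned 48°C-58°C, after which aliquots were pooled, adjusted to 0.5% NP-40 at 4°C and spun at 21,000xg for 90 min. TMTpro 16plex LC-MS/MS of the supernatant, with channel sums equalised, gave values recorded as log-two fold change in thermal stability against solvent controls, from duplicates.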
With MGST1 (UniProt P10620), the log2 fold change is -0.041.
On the same count and under the same terms, the figure for MGAT5 (UniProt Q09328) is 0.023; for MAT2B (UniProt Q9NZL9) it is -0.023; for MCMBP (UniProt Q9BTE3) it is -0.001.
The same measure, in the same setting: the figure for MICB, A0A140T979 is -0.003; for LSS (UniProt P48449) it is 0.031; for MORF4L1 isoform 2 (UniProt Q9UBU8) it is -0.047.
On the same count and under the same terms, the figure for MAPKAPK3 (UniProt Q16644) is -0.025; for KPNA4 (UniProt O00629) it is 0.02; for LIG3 (UniProt P49916) it is 0.016.
As to MAP4 (UniProt E7EVA0), the log2 fold change was 0.017.
The same measure, in the same setting: as for MLST8 (UniProt Q9BVC4), the figure is 0.08.
Same read-out and setting: as for LSG1 (UniProt Q9H089), the figure is 0.085.
The same measure, in the same setting: as for MPP1 (UniProt Q00013), the figure is 0.006.
For the target LRWD1 (UniProt Q9UFC0), the log2 fold change was 0.029.
Consider MBD2 (UniProt Q9UBB5), for which the log2 fold change was 0.045.
Same read-out and setting: as for MCU (UniProt Q8NE86), the figure is 0.085.

Compound in another assay: Cc1ccc(NC(=O)c2ccc(CN3CC[C@H](N(C)C)C3)c(C(F)(F)F)c2)cc1Nc1nccc(-c2cncnc2)n1 [bafetinib]
Described as above. A digest of the protocol: as §1
As to LARS2 (UniProt Q15031), the log2 fold change is -0.067.
With LYSMD3 (UniProt Q7Z3D4), the log2 fold change was -0.057.
In the case of MARK3 (UniProt P27448), the log2 fold change was -0.088.
For MAP2K2 (UniProt P36507), the log2 fold change was -0.063.
Same read-out and setting: the figure for MAD2L1BP isoform 3 (UniProt Q15013) is -0.041.
Take MOCS1 isoform 8 (UniProt Q9NZB8): the log2 fold change is -0.032.
Still for that read-out and setting: as for LRRC40 (UniProt Q9H9A6), the figure is -0.028.
On the same count and under the same terms, as for MPZL1 (UniProt O95297), the figure is -0.027.
On the same count and under the same terms, the figure for MON2 isoform 5 (UniProt Q7Z3U7) is -0.035; for LLGL1 (UniProt Q15334) it is -0.104; for MRPL10 isoform 2 (UniProt Q7Z7H8) it is -0.059.
With LIMS1 isoform 3 (UniProt P48059), the log2 fold change is -0.035.
The same measure, in the same setting: as for MED12 isoform 2 (UniProt Q93074), the figure is -0.012.
Regarding METTL7A (UniProt Q9H8H3), the log2 fold change is 0.048.
Consider MED17 (UniProt Q9NVC6), for which the log2 fold change is -0.005.
Same read-out and setting: as for LSM8 (UniProt O95777), the figure is 0.176.
Turning to MFF isoform 2 (UniProt Q9GZY8), the log2 fold change was -0.031.
Same read-out and setting: the figure for LARS (UniProt Q9P2J5) is -0.048; for MAPK9 (UniProt P45984) it is -0.011.
For MED13L (UniProt Q71F56), the log2 fold change was -0.061.
Still for that read-out and setting: the figure for MACROD1 (UniProt Q9BQ69) is -0.102; for MRPL46 (UniProt Q9H2W6) it is 0.034.
Same read-out and setting: the figure for MGST1 (UniProt P10620) is -0.032; for MGAT5 (UniProt Q09328) it is 0.079.
Still for that read-out and setting: as for MAT2B (UniProt Q9NZL9), the figure is -0.007.
As to MCMBP (UniProt Q9BTE3), the log2 fold change was -0.007.
On the same count and under the same terms, the figure for MICB, A0A140T979 is -0.001; for LSS (UniProt P48449) it is 0.13.
Still for that read-out and setting: the figure for MORF4L1 isoform 2 (UniProt Q9UBU8) is -0.01; for MAPKAPK3 (UniProt Q16644) it is 0.026.
Same read-out and setting: the figure for KPNA4 (UniProt O00629) is 0.049; for LIG3 (UniProt P49916) it is -0.046.
As to MAP4 (UniProt E7EVA0), the log2 fold change is -0.055.
On to MLST8 (UniProt Q9BVC4), for which the log2 fold change was -0.026.
On the same count and under the same terms, as for LSG1 (UniProt Q9H089), the figure is -0.077; as for MPP1 (UniProt Q00013), -0.015; as for LRWD1 (UniProt Q9UFC0), -0.082.
On to MBD2 (UniProt Q9UBB5), for which the log2 fold change was -0.006.
The same measure, in the same setting: as for MCU (UniProt Q8NE86), the figure is -0.108.

Compound in another assay: Cc1cccc(CC(=O)N2CCc3c2ccc(-c2cn(C)c4ncnc(N)c24)c3F)n1
Described as above. A digest of the protocol:
as §1
For LARS2 (UniProt Q15031), the log2 fold change is 0.044.
LYSMD3 (UniProt Q7Z3D4): the log2 fold change was 0.23.
Same read-out and setting: as for MARK3 (UniProt P27448), the figure is 0.049; as for MAP2K2 (UniProt P36507), -0.015.
Same read-out and setting: the figure for MAD2L1BP isoform 3 (UniProt Q15013) is 0.008.
Still for that read-out and setting: as for MOCS1 isoform 8 (UniProt Q9NZB8), the figure is 0.04.
With LRRC40 (UniProt Q9H9A6), the log2 fold change was -0.032.
Same read-out and setting: the figure for MPZL1 (UniProt O95297) is -0.107.
Same read-out and setting: as for MON2 isoform 5 (UniProt Q7Z3U7), the figure is 0.12.
The same measure, in the same setting: as for LLGL1 (UniProt Q15334), the figure is -0.019.
In the case of MRPL10 isoform 2 (UniProt Q7Z7H8), the log2 fold change was -0.012.
Same read-out and setting: as for LIMS1 isoform 3 (UniProt P48059), the figure is 0.038.
Same read-out and setting: as for MED12 isoform 2 (UniProt Q93074), the figure is -0.011; as for METTL7A (UniProt Q9H8H3), 0.019; as for MED17 (UniProt Q9NVC6), 0.034.
With LSM8 (UniProt O95777), the log2 fold change is 0.026.
Still for that read-out and setting: as for MFF isoform 2 (UniProt Q9GZY8), the figure is 0.24; as for LARS (UniProt Q9P2J5), -0.005.
Same read-out and setting: the figure for MAPK9 (UniProt P45984) is -0.15.
With MED13L (UniProt Q71F56), the log2 fold change was 0.035.
Same read-out and setting: the figure for MACROD1 (UniProt Q9BQ69) is 0.052.
On the same count and under the same terms, as for MRPL46 (UniProt Q9H2W6), the figure is -0.073; as for MGST1 (UniProt P10620), -0.016; as for MGAT5 (UniProt Q09328), -0.112.
Same read-out and setting: as for MAT2B (UniProt Q9NZL9), the figure is 0.005; as for MCMBP (UniProt Q9BTE3), -0.048; as for MICB, A0A140T979, 0.027.
As to LSS (UniProt P48449), the log2 fold change was -0.013.
For the target MORF4L1 isoform 2 (UniProt Q9UBU8), the log2 fold change is 0.006.
On the same count and under the same terms, as for MAPKAPK3 (UniProt Q16644), the figure is -0.014; as for KPNA4 (UniProt O00629), 0.155.
On the same count and under the same terms, the figure for LIG3 (UniProt P49916) is 0.016; for MAP4 (UniProt E7EVA0) it is 0.008; for MLST8 (UniProt Q9BVC4) it is 0.032.
LSG1 (UniProt Q9H089): the log2 fold change was 0.072.
As for MPP1 (UniProt Q00013), the log2 fold change is 0.001.
The same measure, in the same setting: as for LRWD1 (UniProt Q9UFC0), the figure is 0.019; as for MBD2 (UniProt Q9UBB5), -0.032.
The same measure, in the same setting: as for MCU (UniProt Q8NE86), the figure is 0.032.
